This is a sample that favours compounds with a hit; in the whole collection about 2.6% have one here.
TWEAK Fn14 block = blocks TWEAK-Fn14 interaction in a reporter cell assay | AID 1159606 | inhibition, % at 10 µM | TWEAK-stimulated Fn14 reporter cells, luciferase luminescence, 8 h | 360,000 tested, 2% active; in the data active means inhibition above about 50%
aDG glyco act = alpha-DG glycosylation activation. Pro5-aDG cells, alpha-DG glycosylation AlphaScreen (IIH6); 0% Pro5, 100% B10-LARGE cell signal. activation, % at 10 µM. AID 624168. 360,000 tested, 0.22% active;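 active means activation of at least 8% versus controls, or a plate z-score of at least 8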;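 further: Pro5 are CHO cells carrying HIG-tagged alpha-DG that lacks glycosylation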
HSP90 refold inh = blocks HSP90-mediated luciferase refolding in reticulocyte lysate | Rabbit reticulocyte lysate, luciferase refolding luminescence, 3 h | inhibition, % at 5.6 µM | 290,000 tested, 0.91% active | AID 1789;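 active means inhibition above the screen-wide mean plus 3 SD, computed separately per campaign, cut at about 16% in these data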;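 further: 0% = DMSO wells and 100% = 60 µM geldanamycin wells; inhibitors lower the luminescence because luciferase stays unfolded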
TROY NFkB inh = inhibitors of TROY-dependent NF-kB signaling; Q293 LMP1-TROYcd NF-kB luciferase reporter, 4 h; inhibition, % at 10 µM; 360,000 tested, 0.98% active; AID 1347056;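 active means compounds whose plate-normalised and pattern-corrected inhibition of the luciferase reporter signal at the single screening dose is 50% or more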
LGR2 inh = blocks bursicon-induced cAMP signaling via Drosophila LGR2. HEK293 LGR2, CRE-luciferase, bursicon-stimulated, 4 h. inhibition, % at 9.99 µM. 380,000 tested, 0.35% active. AID 720647;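 active means drop in luminescence signal, shown as inhibition above about 50% in the replicate tests, limit read from the data, passing the limit was not always enough; inconclusive means probably only some replicates passing the limit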;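 further: agonist challenge used bursicon conditioned medium at about half maximal strength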
LMP1 NFkB inh = inhibitors of Epstein-Barr LMP1-induced NF-kappaB reporter; 350,000 tested, 0.69% active; LMP1-induced NF-kappaB luciferase reporter cells, luminescence; inhibition, % at 12.5 µM; AID 504558; in the data active means inhibition above about 41%; inconclusive means no clear call, values can overlap the other calls;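 further: 0% = neutral control wells and 100% = reference inhibitor control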
HSP90 confirm = HSP90 inhibition, confirmation assay; shares compounds with HSP90 refold inh; 2,300 tested, 64% active; AID 1846; rabbit reticulocyte lysate, luciferase refolding luminescence, 3 h; inhibition, % at 5.9 µM; in the data active means inhibition above about 18%;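 further: 0% = vehicle wells and 100% = reference inhibitor wells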
FLuc counter = counter-screen for HSP90 inhibitors: inhibitors of firefly luciferase; shares compounds with HSP90 refold inh; purified native firefly luciferase, luminescence; inhibition, % at 5.9 µM; 2,300 tested, 48% active;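 active means inhibition above the mean inhibition of all tested sample wells plus 3 SD, cut at about 10% in these data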;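 further: 0% = DMSO with luciferase and 100% = wells lacking luciferase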
Target sequence (P08659 whole entry, looked up): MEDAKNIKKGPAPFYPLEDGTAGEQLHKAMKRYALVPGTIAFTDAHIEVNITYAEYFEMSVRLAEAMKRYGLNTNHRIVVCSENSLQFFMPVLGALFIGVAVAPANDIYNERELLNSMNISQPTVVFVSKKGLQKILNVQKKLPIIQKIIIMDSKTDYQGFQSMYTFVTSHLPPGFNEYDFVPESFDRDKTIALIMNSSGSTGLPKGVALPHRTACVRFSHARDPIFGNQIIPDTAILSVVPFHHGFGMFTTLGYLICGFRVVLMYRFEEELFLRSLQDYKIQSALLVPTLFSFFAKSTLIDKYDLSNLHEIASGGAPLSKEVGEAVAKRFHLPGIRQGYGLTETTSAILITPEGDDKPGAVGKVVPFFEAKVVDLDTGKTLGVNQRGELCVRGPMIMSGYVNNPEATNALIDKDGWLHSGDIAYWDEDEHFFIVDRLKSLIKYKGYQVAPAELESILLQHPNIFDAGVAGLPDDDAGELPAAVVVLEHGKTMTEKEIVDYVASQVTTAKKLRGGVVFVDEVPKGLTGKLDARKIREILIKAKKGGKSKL
* hit, by the source's call; u = inconclusive; x = not tested or not shown.

SMILES	TWEAK Fn14 block	aDG glyco act	HSP90 refold inh	TROY NFkB inh	LGR2 inh	LMP1 NFkB inh	HSP90 confirm	FLuc counter
COC(=O)[C@H]1[C@H](CO)[C@H]2Cn3c(ccc(-c4cncnc4)c3=O)[C@H]2N1CCC(F)(F)F	x	x	x	x	27	x	x	x
CC1CCN(CCn2c(=S)[nH]c3cc4c(cc3c2=O)OCO4)CC1	-2	0	0	-4	-4	-2	x	x
CC(O)CNC(=S)Nc1ccccc1 (configuration not stated)	4	0	23*	-7	-1	5	-6	-13
CCCN1CNC(=S)N(Cc2ccccc2)C1	9	0	2	1	15	-4	x	x
COc1ccc2c3c([nH]c2c1)[C@@H](CO)N(C(=O)NC(C)C)CC31CCN(Cc2ccc(F)cc2)CC1	x	x	x	x	2	x	x	x
CC1=CC(C)(C)Nc2ccc(OC(=O)c3ccco3)cc21	88*	0	17*	38	-22	-36	32*	-9
O=C(Cc1ccccn1)N1CC(=O)N2[C@H](C1)[C@H](c1ccc(C#CCC3CCCC3)cc1)[C@@H]2CO	x	x	x	x	-20	x	x	x
COCCn1c(C)cc(C(=O)COC(=O)C23CC4CC(CC(O)(C4)C2)C3)c1C	76*	0	35*	65*	x	42*	46*	33*
CC(=O)c1cccc(Nc2nc(-c3sc(N)nc3C)cs2)c1	-9	0	52*	10	1	3	1	-10
Cc1cc2cc(CNC(=S)NC3CCCCC3)ccc2n1C	13	-1	20*	7	5	2	4	-2
COc1ccc(CN2CCN(S(=O)(=O)c3ccc(NC(C)=O)cc3)CC2)cc1	4	0	24*	16	21	0	-1	-2
COc1ccc2c3c(n(C)c2c1)[C@H](CO)N(Cc1ccccn1)CC31CCN(Cc2ccccn2)CC1	x	x	x	x	6	x	x	x
Cc1c(/C(O)=C2\C(=O)C(=O)N(CCN(C)C)C2c2ccco2)cnn1-c1ccccc1 (configuration not stated)	42	0	52*	4	x	14	21*	10*
COc1cccc(S(=O)(=O)N[C@@H]2CC[C@H](CC(=O)NC3Cc4ccccc4C3)O[C@@H]2CO)c1	x	x	x	x	-6	x	x	x
O=C(NC1CCCC1)N[C@H]1CC[C@H](CC(=O)N2CCOCC2)O[C@H]1CO	x	x	x	x	-7	x	x	x
NNC(=S)Nc1ccccc1Cl	-8	4	45*	14	-26	0	27*	-17
C[C@H]1CN([C@@H](C)CO)C(=O)c2cc(NC(=O)NC3CCCCC3)ccc2O[C@H]1CN(C)Cc1ccccc1	x	x	x	x	9	x	x	x
CC(=O)OCC(=O)Nc1ccc([N+](=O)[O-])cc1Cl	-2	0	-2	17	-8	0	x	x
c1ccc2[nH]c(-c3cscn3)nc2c1	-8	0	4	-27	-22	-8	x	x
COc1ccc(NC(=O)Cc2ccccc2)cn1	0	0	-1	-8	2	0	x	x
O=c1[nH]n(-c2ccc(F)cc2)c2ncccc12	-21	0	-3	-7	x	2	x	x
CCCNC(=O)Nc1ccc2c(c1)C(=O)N(C)C[C@@H](OC)[C@@H](C)CN[C@@H](C)CO2	x	x	x	x	1	x	x	x
C/C(=N\Nc1ccc(Cl)c(C(=O)O)c1)c1ccc[nH]1	26	0	35*	9	8	-4	22*	-5
Oc1ccc(NC(=S)N=Nc2c(O)[nH]c3ccc(Br)cc23)cc1	-31	0	2	24	22	37	x	x
O=[N+]([O-])c1ccc(S(=O)(=O)N2CCN=C2SCc2ccc(F)cc2)cc1	0	0	35*	-10	7	-12	70*	-4
SMILES	TWEAK Fn14 block	aDG glyco act	HSP90 refold inh	TROY NFkB inh	LGR2 inh	LMP1 NFkB inh	HSP90 confirm	FLuc counter
Nc1ccc(-c2nc3ccc(N)cc3s2)cc1	74*	0	54*	28	53*	12	69*	61*
COC(=O)CCCC(=O)NC1CCCN(C2Cc3ccccc3C2)C1 (configuration not stated)	-10	0	-4	5	-13	-11	x	x
Cc1ccc(/C=C2/C(=O)c3ccc(C(=O)O)cc3C2=O)o1	3	0	22*	-16	6	2	46*	-32
Cc1nc(N)sc1-c1csc(Nc2ccccn2)n1	11	0	5	-6	x	-13	x	x
Cn1c(=O)[nH]c(=O)c2c1nc(N1CCCCC1)n2C/C=N/Nc1ccc(C(=O)O)cc1	17	0	41*	18	11	10	29*	36*
CCC(Oc1ccccc1)C(=O)NC1CCCCCC1 (configuration not stated)	1	0	2	3	6	4	x	x
Cc1ccc(/C=C2\SC(=S)N(CCCC(=O)Nc3ccccn3)C2=O)cc1	79*	0	34*	68*	x	56*	39*	-18
Cc1cc(O)c(N)c(C)c1Cl	2	0	43*	-13	-23	-8	81*	-4
Cc1nc(N2CCN(Cc3ccccc3)CC2)nc2c1C(=O)CCC2	16	1	1	25	x	-7	x	x
COc1ccc2c3c(n(C)c2c1)[C@@H](CO)NCC31CCN(S(=O)(=O)c2ccc(C)cc2)CC1	x	x	x	x	-5	x	x	x
COc1ccc(-c2ccn(-c3cccc(F)n3)n2)cc1	56*	0	22*	-22	-82	-40	33*	18*
COc1ccccc1Nc1nnc(SCC2CCCCO2)s1 (configuration not stated)	65*	0	32*	29	36	37	38*	39*
Cc1ccc(CN2CC(=O)N3[C@H](C2)[C@@H](c2ccc(Br)cc2)[C@@H]3CO)cc1	x	x	x	x	-2	x	x	x
